Data on 80 molecules can be found in PubChem BioAssay AID488890 (Southern Research Specialized Biocontainment Screening …, 2010).

Screen size: about 320,000 compounds; about 1,300 (0.41%) were called active. Inconclusive results (about 3%) are left out. No rule for the calls is given here. The list is a sample of the results. Entries with a potency or affinity are not part of this list.

This experiment in a line: growth inhibition of non-replicating M. tuberculosis (AID 488890).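 Also: plate controls were DMSO cells for no effect and high antibiotic wells for full effect.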 The note with it: Mycobacterium tuberculosis non-replicating, at 25 µM, stronger effect = higher value.
On to `Cc1ccc(C)c(OCCCNCc2ccccc2)c1`, for which the inhibition (usually the relative decrease from the control value, in per cent) stood at 32.5%.
As for `Brc1ccccc1OCCNCc1ccccc1`, the inhibition turned out to be 32.1%.
For `CCc1sc(C(=O)Nc2ccc3c(c2)OCO3)cc1C`, the inhibition amounted to 61.2%.
Regarding `O=C(Nc1ccc2c(c1)OCO2)c1cccs1`, the inhibition came to 21.2%.
As for `O=C(N/N=C/c1c(Nc2cccc(C(F)(F)F)c2)nc2ccccn2c1=O)c1ccccc1[N+](=O)[O-]`, the figure is -6.01%; as for `CN(C)c1ccccc1C(=O)c1ccccc1N(C)C`, 9.64%.
As to `O=[N+]([O-])c1ccccc1Oc1cnc2ccccc2n1`, the inhibition came to 46.2%.
Regarding `Oc1ccccc1C1CC(c2cccs2)=NC(c2ccc(Cl)cc2)N1` (stereo not given), the inhibition was determined as 73.4%.
For the molecule `Oc1ccc(Cl)cc1C1=NNC(c2cc(Br)cc3c2OCOC3)C1` (stereo not given), the inhibition was found to be 61.3%.
As to `COC(=O)C1=C(C(=O)OC)[C@@H]2N(Cc3ccccc3)c3ccccc3[C@@]23C[C@@H](C(=O)OC)N(C(=O)c2cccs2)C3=N1`, the inhibition is 21.8%.
Take `CC1CCc2c(C(=O)NCCCN3CCOCC3)csc2C1` (stereo not given): the inhibition is -0.86%.
As for `COc1cc(NS(=O)(=O)c2csc(C(N)=O)c2)cc(OC)c1`, the figure is 2.46%.
Consider `COc1ccc(C)c2sc(N(CCN(C)C)C(=O)c3ccc4ccccc4c3)nc12`, for which the inhibition was determined as 28.4%.
On to `Cc1ccc(CNC(=O)COc2ccc3c(c2)CCC3)cc1`, for which the inhibition was 55.2%.
Consider `CCOc1ccc(NC(=O)COc2ccc3c(c2)CCC3)cc1OC`, for which the inhibition was determined as 66.5%.
As for `Cc1cccnc1NC(=O)COc1ccc2c(c1)CCC2`, the figure is 70.6%.
`Cc1ccc(NC(=O)COc2ccc3oc4c(c3c2)CCCC4)nc1`: the inhibition is 57.5%.
In the case of `Cc1cc(NC(=O)COC(=O)COc2ccc3c(c2)CCC3)no1`, the inhibition came out at 10.3%.
For `CC(=O)Nc1ccc(NC(=O)COc2ccc3c(c2)CCC3)cc1`, the inhibition is 79.7%.
Take `CC(C)C[C@@H](CSc1ccccc1)N1CCN(CCc2ccccc2)CCC1=O`: the inhibition stood at 31%.
`Fc1cccc(Cl)c1/C=C/c1cnc2ccccc2n1`: the inhibition stood at 13.9%.
For `COc1ccc(-c2noc(CN(C)CCC3CCCCO3)n2)cc1` (stereo not given), the inhibition was found to be 17.2%.
Consider `COc1ccc(N2C(=O)CSC2c2cccc(F)c2)cc1` (stereo not given), for which the inhibition was determined as 1.65%.
As for `COC(=O)C1=CN(c2ccc(OC)cc2)C=C(C(=O)OC)C1c1cccc(F)c1`, the figure is 26.1%; as for `COc1ccccc1N(CC(=O)NCC1CCCO1)C(=O)CCC(=O)Nc1nccs1` (stereo not given), 1.91%.
As for `Cc1nc2ccccc2c(=O)n1-c1cc(F)ccc1F`, the inhibition turned out to be 10.4%.
As for `Nc1ccccc1C(=O)c1ccccc1`, the figure is -8.33%; as for `Nc1ccccc1C#Cc1ccccc1`, 44.7%; as for `COc1ccc(C(=O)Cn2c(NCCO)nc3ccccc32)cc1`, -8.13%.
As for `CCCCNC(=O)CCn1nc(-c2ccc(C)cc2)c2ccccc2c1=O`, the figure is 1.93%.
For the molecule `Cc1cc(C(=O)N/N=C/c2ccc3ccccc3c2)n[nH]1`, the inhibition was -9.05%.
Regarding `Cc1cccc(Cn2ccc(NC(=O)c3cccnc3)n2)c1`, the inhibition came out at 31.2%.
As for `CCOC(=O)Cn1ccc(NC(=O)c2ccc3c(c2)OCO3)n1`, the figure is -2.16%; as for `CC1CCCC(C)N1C(=O)COC(=O)c1c[nH]c2ccccc12` (stereo not given), 15.5%.
As for `COCCNC(=O)c1cc2cc(Br)cc(OC)c2oc1=O`, the inhibition came to 56%.
On to `O=C(NCCO)c1cc2cc(Cl)cc(Cl)c2oc1=O`, for which the inhibition amounted to 18%.
As for `COc1ccccc1/C=C/C(=O)OCCN1C(=O)c2ccccc2C1=O`, the figure is 2.64%; as for `NC(=O)C1CCN(C(=O)NC2CC(=O)N(c3ccc4c(c3)OCCO4)C2)CC1` (stereo not given), -13.4%.
For the molecule `C/C(=N\NC(=O)c1ccco1)c1ccc(C(=O)O)s1`, the inhibition is -5.86%.
On to `C/C(=N\NC(=O)c1ccc(C(=O)N/N=C(\C)c2ccco2)o1)c1ccco1`, for which the inhibition was 19.3%.
For `CCC/C(=N/NC(=O)c1csc(C)c1C)c1ccc(Cl)s1`, the inhibition is 0.55%.
Turning to `CC(NC(=O)c1ccco1)C(=O)OCC(=O)c1ccc(Cl)s1` (stereo not given), the inhibition was determined as 13.9%.
`O=C(COC(=O)c1ccc(Cl)nc1)NNC(=O)c1ccc(Br)cc1`: the inhibition amounted to 6.9%.
As for `Cc1ccc(CS(=O)(=O)c2ccc(C(=O)N3CCN(c4ccccn4)CC3)cc2[N+](=O)[O-])cc1`, the inhibition is -16.8%.
As to `Cc1ccc(C(=O)OC(C)C(=O)NC2CCCCC2C)s1` (stereo not given), the inhibition was -2.95%.
As for `CC(OC(=O)c1cccs1)C(=O)NC1CCCCC1C` (stereo not given), the figure is -13.9%; as for `COc1ccc(C(CNC(=O)C(Cc2ccccc2)NC(N)=O)N(C)C)cc1` (stereo not given), 3.12%; as for `CCNC(=S)NNC(=O)c1ccncc1`, 65.4%.
Take `CC(C)(C)C(=O)NC(=S)NNC(=O)c1ccncc1`: the inhibition stood at 71.7%.
As for `N/C(Cn1cncn1)=N\NC(=O)C(=O)Nc1ccccc1`, the figure is 18%; as for `Nc1ccc(Br)cc1Br`, -19.9%; as for `Nc1ccc(Oc2ccc(Br)cc2)cc1`, 60.5%.
On to `O=[N+]([O-])c1ccc(O)c(/C=N/n2c(CO)nc3ccccc32)c1`, for which the inhibition was -11.8%.
As for `Cc1ccc(/C=N/n2c(C)nc3ccccc3c2=O)s1`, the figure is 18.6%; as for `Cc1cc2ncn(/N=C/c3cccnc3)c2cc1C`, 55%.
On to `OCc1nc2ccccc2n1/N=C/c1cccs1`, for which the inhibition was -12%.
As for `Cc1cc2ncn(/N=C/c3ccc4c(c3)OCO4)c2cc1C`, the figure is 64.7%; as for `Nc1nc2ccccc2n1/N=C/c1ccc([N+](=O)[O-])s1`, 74.1%.
As for `COc1ccc(C(=O)Nc2ccccc2)cc1S(=O)(=O)NCc1ccco1`, the inhibition is -9.46%.
For the molecule `Cc1ccc(S(=O)(=O)N2CCCC(C(=O)NNCC(=O)Nc3cc(F)ccc3F)C2)cc1` (stereo not given), the inhibition is 11.7%.
On to `O=C(Nc1nnc(SCc2ccccc2F)s1)C1=COCCO1`, for which the inhibition was 45.5%.
On to `CNC(=O)COC(=O)c1ccc([N+](=O)[O-])cc1Cl`, for which the inhibition was found to be 11.7%.
On to `CCc1cc2ccc(C)cc2nc1SCC(=O)c1ccc(NC(C)=O)cc1`, for which the inhibition came out at 12%.
Take `Cc1ccc(NCC(=O)c2ccc(C)cc2)cc1`: the inhibition was 72.5%.
`Cc1ccc(C(=O)CNc2ccc(Cl)cc2)cc1`: the inhibition came out at 74.1%.
In the case of `CC(C)Oc1ccc(NC(N)=O)cc1`, the inhibition is -4.08%.
On to `CC(C)Oc1ccc(NC(=O)CCC(=O)O)cc1`, for which the inhibition was -9.1%.
`Cc1ccc(-c2nnn(CC(=O)N(c3ccccc3)C(C(=O)NCC3CCCO3)c3cccs3)n2)o1` (stereo not given): the inhibition is -3.42%.
With `O=C(O)C1C2C=CC(C2)C1C(=O)Nc1nccs1` (stereo not given), the inhibition is -3.04%.
With `COc1ccc2c(=O)c(-c3ccccc3C)c(C)oc2c1`, the inhibition came out at 50.8%.
As for `Cc1ccc(N2C(=O)C3C4C=CC(CNC(=S)Nc5ccc(F)cc5)(O4)C3C2=O)cc1` (stereo not given), the figure is 54.3%.
`COc1ccc(Cl)cc1S(=O)(=O)n1c([N+](=O)[O-])cnc1C`: the inhibition is -6.01%.
As for `Cc1ccc(NC(=O)Cc2ccc(Cl)cc2)nc1`, the figure is 27.8%.
Consider `Cc1ccc(OCC(=O)NC(=S)Nc2cccc(C)n2)cc1`, for which the inhibition is 7.91%.
As to `O=C(Cc1ccc([N+](=O)[O-])cc1)Nc1ccc(Br)cn1`, the inhibition was -0.37%.
Regarding `O=C(COC(=O)COc1ccccc1)Nc1ccc(Cl)cn1`, the inhibition was 22.1%.
On to `O=C(Cc1ccc(Cl)cc1)Nc1ccc(Cl)cn1`, for which the inhibition turned out to be 78.1%.
Regarding `COc1ccc(OCC(=O)Nc2cccc(NC(=O)COc3ccc(OC)cc3)n2)cc1`, the inhibition is -11.7%.
Consider `Cc1ccc(OCC(=O)Nc2ccc([N+](=O)[O-])cn2)cc1C`, for which the inhibition was -14.3%.
For `O=C(COC(=O)CCOc1ccccc1)Nc1ccc(Cl)cn1`, the inhibition was 79.6%.
